Results filed as inconclusive are left out. Entries that show only a call come without a potency. Values without a mark were called inactive. Calls of active or inactive are those of the source. Calls come from the whole dose curve; as a rule, active = well fitted cell-killing curve with a large enough effect in the repeat runs; inconclusive = weak or mixed curves, or effect the other way; inactive = flat fitted curve, though single readings scatter.

This experiment is described as follows: cAMP Responsive Elements (CRE) small molecule antagonists, cell-based qHTS assay: qHTS cell viability counter screen (AID 2060913). Note: nearly all actives have a fitted effect of over 40% in size. Conditions: CRE-bla HEK293T viability, CellTiter-Glo luminescence, 5 h; series mostly up to 92.4 µM. An outline of the steps:
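Viability of NKH477-stimulated (0.25 uM final) CRE-bla HEK293T cells is measured by CellTiter-Glo luminescence following 3 hrs compound exposure at 37 C.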
Regarding `O=C1c2cccc(O)c2C(=O)c2c(O)cccc21`, the Potency entry was “inactive”.

With `CCOC(N)=O`, the Potency entry is “inactive”.

For `O=[N+]([O-])c1ccc(F)c(Cl)c1`, the Potency result is “inactive”.

For `CC1(C)S[C@@H]2[C@H](NC(=O)COc3ccccc3)C(=O)N2[C@H]1C(=O)O`, the Potency entry was “inactive”.

Consider `O=C(OCc1ccccc1)c1ccccc1O`, for which the Potency result was “inactive”.

Take `CCCC(=O)OC[C@@H](OC(=O)CCC)[C@@H](OC(=O)CCC)[C@H](Cn1c2nc(=O)[nH]c(=O)c-2nc2cc(C)c(C)cc21)OC(=O)CCC`: the Potency entry was “inactive”.

With `CN(C)CCOC(c1ccccc1)c1ccccc1`, the Potency entry is “inactive”.

For `CC(C)(Oc1ccc(C2CC2(Cl)Cl)cc1)C(=O)O` (stereo not given), the Potency entry is “inactive”.

Take `OCc1ccccn1`: the Potency result was “inactive”.

Consider `CC(=N\O)/C(C)=N/O`, for which the Potency result was “inactive”.

On to `Nc1ccnc(=O)[nH]1`, for which the Potency result is “inactive”.

With `C/C=C(/C(=C/C)c1ccc(O)cc1)c1ccc(O)cc1`, the Potency result is “inactive”.

As for `O=Cc1ccc(O)c(O)c1O`, the Potency result is “inactive”.

Turning to `OC[C@H]1O[C@H](O[C@]2(CCl)O[C@H](CCl)[C@@H](O)[C@@H]2O)[C@H](O)[C@@H](O)[C@H]1Cl`, the Potency result was “inactive”.

For the compound `CCO[Si](OCC)(OCC)c1ccccc1`, the Potency result was “inactive”.

For `CCCCCCCCCCCCCCCC(=O)OC/C=C(C)/C=C/C=C(C)/C=C/C1=C(C)CCCC1(C)C`, the Potency entry was “inactive”.

For `CC(=O)O[C@]1(C(C)=O)CC[C@H]2[C@@H]3C[C@H](C)C4=CC(=O)CC[C@]4(C)[C@H]3CC[C@@]21C`, the Potency result is “inactive”.

For `C=C[Si](OC)(OC)OC`, the Potency result is “inactive”.

For `CNCCC(Oc1ccccc1OC)c1ccccc1` (stereo not given), the Potency entry is “inactive”.

`CN(C)CCOc1ccccc1Cc1ccccc1`: the Potency result is “inactive”.

As for `CCCCCC`, the Potency result is “inactive”.

Regarding `CO[Si](CCCNCCC[Si](OC)(OC)OC)(OC)OC`, the Potency result was “inactive”.

Take `Cc1cnc(NS(=O)(=O)c2ccc(N)cc2)nc1`: the Potency result was “inactive”.

With `NC(=O)OCC(COC(N)=O)c1ccccc1`, the Potency entry was “inactive”.

As to `CC1=CCC(C(C)C)C=C1` (stereo not given), the Potency entry was “inactive”.

`Cc1cc(=O)[nH]c(C(C)C)n1`: the Potency entry is “inactive”.

As to `C1=CCC2CC=CC2C1` (stereo not given), the Potency result was “inactive”.

For the compound `O=C(NS(=O)(=O)/C=C/c1cccs1)c1ccc(F)cc1Br`, the Potency entry is “inactive”.

Turning to `Cc1cc(C)n(CO)n1`, the Potency result is “inactive”.

Regarding `COc1ccc2c(c1)c(CC(=O)OCC(=O)O)c(C)n2C(=O)c1ccc(Cl)cc1`, the Potency entry was “inactive”.

For `Cc1cc(O)c2c(c1)C(=O)c1cccc(O)c1C2=O`, the Potency entry was “inactive”.

For the compound `CC1(C)S[C@@H]2[C@H](N=CN3CCCCCC3)C(=O)N2[C@H]1C(=O)O`, the Potency entry is “inactive”.

For the compound `COC(=O)[C@@H]1[C@H]2C[C@H]3c4[nH]c5ccccc5c4CCN3C[C@@H]2CC[C@@H]1O`, the Potency entry was “inactive”.

In the case of `OC[C@@H](O)[C@@H](O[C@@H]1O[C@H](CO)[C@H](O)[C@H](O)[C@H]1O)[C@H](O)[C@@H](O)CO`, the Potency entry is “inactive”.

As to `CCCCOc1cc(C(=O)OCCN(CC)CC)ccc1N`, the Potency result was “inactive”.

Take `Clc1cc(Cl)c(Cl)cc1Cl`: the Potency entry is “inactive”.

With `COCCOCCOCCOCCOCCO`, the Potency entry is “inactive”.

Regarding `CCOC(C)(C)C`, the Potency result was “inactive”.

As for `Cc1ccc(C(N)=O)cc1N`, the Potency result is “inactive”.

Regarding `O=C(O)CN(CCOCCOCCN(CC(=O)O)CC(=O)O)CC(=O)O`, the viability change, negative = cytotoxic was -0.164% [at 0.349 µM].
